PubChem BioAssay AID1053205 (Broad Institute, 2014)
Entries with a potency or affinity are not part of this list. Records with an inconclusive call do not appear. The source made the active and inactive calls.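 How the source made its calls: active means compounds lowering the FRET ratio whose fitted half-maximal concentration is at most twice their top tested dose; inconclusive means flat partial drop between 30 and 70 percent, or bad fit; inactive means the rest.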

What follows are molecules tested against Voltage-dependent L-type calcium channel subunit alpha-1D (Homo sapiens) (UniProt Q01668) (assay: inhibitors of CaV1.3 ICDI-IQ binding, dose response, cell-based, HEK293, YFP-IQ/CFP-ICDI FRET, cherry-picks (AID 1053205)). Conditions: HEK293 YFP-IQ/CFP-ICDI FRET ratio, 10 min; series mostly up to 35 µM.
Voltage-dependent L-type calcium channel subunit alpha-1D (Homo sapiens), sequence (Q01668 whole entry, looked up): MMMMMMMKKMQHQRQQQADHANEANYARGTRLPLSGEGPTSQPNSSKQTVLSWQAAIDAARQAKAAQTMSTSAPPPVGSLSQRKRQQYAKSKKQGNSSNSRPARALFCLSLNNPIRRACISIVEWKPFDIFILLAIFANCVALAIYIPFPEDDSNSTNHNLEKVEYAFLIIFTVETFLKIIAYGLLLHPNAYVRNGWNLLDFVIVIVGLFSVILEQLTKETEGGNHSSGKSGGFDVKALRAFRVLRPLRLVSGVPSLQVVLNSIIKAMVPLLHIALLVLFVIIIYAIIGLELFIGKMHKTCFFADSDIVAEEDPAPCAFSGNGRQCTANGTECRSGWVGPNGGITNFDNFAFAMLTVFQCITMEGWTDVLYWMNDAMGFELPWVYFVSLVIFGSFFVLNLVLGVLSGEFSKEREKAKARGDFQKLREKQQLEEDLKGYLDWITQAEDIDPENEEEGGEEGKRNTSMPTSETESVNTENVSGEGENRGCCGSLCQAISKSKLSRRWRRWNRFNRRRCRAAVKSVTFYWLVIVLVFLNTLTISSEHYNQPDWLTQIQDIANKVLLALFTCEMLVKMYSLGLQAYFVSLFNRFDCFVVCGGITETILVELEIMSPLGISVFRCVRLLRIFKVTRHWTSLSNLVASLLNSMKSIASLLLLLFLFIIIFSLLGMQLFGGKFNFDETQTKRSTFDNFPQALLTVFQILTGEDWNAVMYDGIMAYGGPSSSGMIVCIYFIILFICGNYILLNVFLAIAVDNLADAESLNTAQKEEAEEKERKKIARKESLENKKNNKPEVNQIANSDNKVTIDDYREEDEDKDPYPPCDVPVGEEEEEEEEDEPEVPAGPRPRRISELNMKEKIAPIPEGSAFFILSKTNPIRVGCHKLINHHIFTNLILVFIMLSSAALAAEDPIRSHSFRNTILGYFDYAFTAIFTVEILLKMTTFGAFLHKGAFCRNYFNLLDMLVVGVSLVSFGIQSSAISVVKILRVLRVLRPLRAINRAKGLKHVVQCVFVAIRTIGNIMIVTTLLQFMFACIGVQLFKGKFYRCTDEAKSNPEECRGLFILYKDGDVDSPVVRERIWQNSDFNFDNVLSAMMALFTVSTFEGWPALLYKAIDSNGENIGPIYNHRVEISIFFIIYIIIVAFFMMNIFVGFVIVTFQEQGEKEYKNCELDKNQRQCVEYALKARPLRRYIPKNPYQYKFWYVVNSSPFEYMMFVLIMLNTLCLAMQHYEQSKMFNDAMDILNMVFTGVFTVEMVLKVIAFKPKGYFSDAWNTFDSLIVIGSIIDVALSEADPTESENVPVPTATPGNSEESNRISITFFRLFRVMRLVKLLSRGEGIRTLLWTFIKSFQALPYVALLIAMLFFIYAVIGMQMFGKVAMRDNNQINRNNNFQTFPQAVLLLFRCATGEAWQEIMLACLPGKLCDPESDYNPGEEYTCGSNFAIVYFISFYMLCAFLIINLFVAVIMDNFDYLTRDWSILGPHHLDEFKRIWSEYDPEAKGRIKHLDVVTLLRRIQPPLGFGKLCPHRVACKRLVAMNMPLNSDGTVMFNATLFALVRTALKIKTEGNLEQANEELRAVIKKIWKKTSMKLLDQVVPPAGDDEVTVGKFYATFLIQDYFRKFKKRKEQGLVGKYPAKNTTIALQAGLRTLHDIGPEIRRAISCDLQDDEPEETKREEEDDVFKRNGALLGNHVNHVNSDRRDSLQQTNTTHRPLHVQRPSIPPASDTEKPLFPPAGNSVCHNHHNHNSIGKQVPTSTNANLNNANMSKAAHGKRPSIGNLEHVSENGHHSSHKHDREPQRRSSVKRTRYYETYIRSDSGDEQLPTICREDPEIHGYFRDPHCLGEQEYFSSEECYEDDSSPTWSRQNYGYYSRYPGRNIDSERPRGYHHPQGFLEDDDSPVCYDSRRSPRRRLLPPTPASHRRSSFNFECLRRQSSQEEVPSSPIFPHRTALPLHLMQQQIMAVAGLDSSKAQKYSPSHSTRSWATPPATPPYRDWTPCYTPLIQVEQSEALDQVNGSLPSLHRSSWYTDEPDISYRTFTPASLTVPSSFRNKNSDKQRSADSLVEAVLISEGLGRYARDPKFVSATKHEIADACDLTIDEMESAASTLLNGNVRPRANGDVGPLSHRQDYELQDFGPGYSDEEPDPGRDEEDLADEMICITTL

outcome, inactive:
Cc1c(C=O)c2ccccn2c1C(=O)c1cccs1
Cc1oc(/N=C/c2ccc(O)cc2O)c(C#N)c1C
CCOc1ccc(NC(=O)CN(C)C(=O)CCCNC(=O)c2ccc(Cl)cc2)cc1OCC
CCCCn1nc(NC(=O)c2cccs2)c2cc3cc(OC)ccc3nc21
CCOCCCNc1c(CC)c(C)c(C#N)c2nc3ccccc3n12
O=C(O)c1cccc(NC(=O)c2cn(-c3ccccc3)nc2-c2cccc(Br)c2)c1
COc1c(Cl)cc(-c2noc(C)c2C(=O)NCc2ccc3c(c2)OCO3)cc1Cl
S=c1[nH]c2ccc(Cc3ccc4[nH]c(=S)[nH]c4c3)cc2[nH]1
CN(C)/C=C/C(=O)c1c(F)cccc1F
O=C(NCc1cc(C(F)(F)F)ccc1Cl)c1cccc2c1C(=O)c1ccc(Cl)cc1S2(=O)=O
COCc1cc(C)nc(SCC(=O)Oc2ccc(Cl)cc2)c1C#N
CCN(CC)CCN1C2=C(C(=O)CC(C)(C)C2)C(c2cccc(F)c2)C2=C1CC(C)(C)CC2=O
N#Cc1c(NCCCO)nc(NCc2ccccc2)c2c1CCN(Cc1ccccc1)C2
CC(C)(C)[C@H]1CCC(=O)N([C@H](CSc2ccccc2)Cc2ccccc2)CC1
CCc1ccccc1S(=O)(=O)Cc1ccc(C(=O)N2CCN(c3ccccc3OC)CC2)o1
CC(C)C(=O)Nc1sc2c(c1C(N)=O)CCN(Cc1ccccc1)C2
COc1cc2sc3cc(NCC[C@@H]4CCCN4C)ccc3c(=O)c2cc1OC
COc1cc(C(=O)OCC(C)=O)cc(NC(=O)c2ccco2)c1OC
Cc1cccn2c(=O)c3cc(C(=O)NC(C)c4ccccc4)c(=N)n(CCCn4ccnc4)c3nc12 (configuration not stated)
O=c1oc2c(CN3CCN(CCO)CC3)c(O)ccc2cc1-c1ccccn1
COc1ccc(NC(=O)C2CCC(CNS(=O)(=O)c3cccs3)CC2)cc1 (configuration not stated)
CC(=O)NNc1cc(N2CCOCC2)nc(N2CCOCC2)n1
Cc1ccc2nc3c(cc(C(N)=S)c(=N)n3CCCOC(C)C)c(=O)n2c1
CCOC(=O)c1oc2c(CN3CCN(CCO)CC3)c(O)c(CC)cc2c(=O)c1-c1nc2ccccc2s1
CCN(CC)CCCNc1nc(C)cc(COC)c1C#N
CN1c2ccc(Cl)cc2C(=O)NC1C1CC=CCC1 (configuration not stated)
Cn1cnc(S(=O)(=O)Nc2ccc(OC(F)(F)F)cc2)c1
N#Cc1c2ccc(O)cc2n2ccccc12
O=C(COC(=O)c1cc(S(=O)(=O)N2CCCCC2)ccc1N1CCOCC1)c1ccccc1Cl
CN1CCN(c2nc3ccccn3c(=O)c2/C=C(\C#N)S(=O)(=O)c2ccccc2)CC1
CC(=O)Nc1cccc(-c2ccnc3c2CC(C(=O)NCc2cccc(Cl)c2)O3)c1 (configuration not stated)
O=c1[nH]c(=O)c2nc(-c3ccc(Cl)cc3)cnc2[nH]1
Clc1ccccc1C1=CC(c2ccco2)n2ncnc2N1 (configuration not stated)
Cc1cc(-c2ccccc2)c2ccc(NC(=O)C(C)(C)C)nc2n1
CCOc1ccc(-n2c(SCC(=O)Nc3nccs3)nnc2-c2ccoc2C)cc1
CCCOc1ccccc1/C=C1\SC(N)=NC1=O
CCc1cccc(C)c1NC(=S)NCc1ccc2c(c1)cc(C)n2C
